# Source: PubChem
# In the library only some 1.2% were active in any assay of this set; here they are far more common.
# RGS16-Gao HTS: modulates binding between human RGS16 and Galphao; 220,000 compounds, 0.38% hits; binding response (% of control), % at 10 µM; bead-based flow cytometry RGS16-Galphao binding, fluorescence; actives lie on both sides; O15492+P09471; call rule not given here;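 further: Galphao activated by GDP with aluminum fluoride before binding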
# Target sequence (O15492 whole entry, looked up): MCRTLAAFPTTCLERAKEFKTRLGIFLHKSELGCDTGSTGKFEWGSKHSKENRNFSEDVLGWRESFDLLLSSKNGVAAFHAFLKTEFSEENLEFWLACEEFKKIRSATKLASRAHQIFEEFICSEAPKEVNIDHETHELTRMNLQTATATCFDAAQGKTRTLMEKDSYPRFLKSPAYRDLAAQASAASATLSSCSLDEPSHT
# Target sequence (P09471 whole entry, looked up): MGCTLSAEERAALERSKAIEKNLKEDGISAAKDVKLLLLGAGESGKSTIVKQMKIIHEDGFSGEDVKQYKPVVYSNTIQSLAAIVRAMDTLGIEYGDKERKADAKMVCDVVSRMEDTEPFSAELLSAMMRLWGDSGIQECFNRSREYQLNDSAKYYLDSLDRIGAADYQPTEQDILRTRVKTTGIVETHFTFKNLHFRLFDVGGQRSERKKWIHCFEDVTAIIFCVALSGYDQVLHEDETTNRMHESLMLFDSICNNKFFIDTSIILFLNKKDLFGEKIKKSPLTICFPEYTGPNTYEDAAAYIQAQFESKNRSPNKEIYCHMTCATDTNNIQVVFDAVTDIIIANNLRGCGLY
# RGS4-Gao reg: human RGS4-Galphao interaction regulation; P09471; Multiplexed bead flow cytometry, RGS4-Galphao binding; actives lie on both sides; binding response (% of control), % at 10 µM; 220,000 compounds, 0.33% hits; in the data active means binding response below about 49% or above about 150%; inactive means in between;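 further: fluorescent Galphao activated with aluminum fluoride binding bead-coupled RGS4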
# Target sequence (P09471 whole entry, looked up): as above
# Avidin bead fluor: compound fluoresces at 488/530 nm on avidin beads | compound fluorescence 488/530 nm, flow cytometry; stronger effect = higher value | fluorescence (KMESF) at 10 µM | 220,000 compounds, 0.38% hits; in the data active means fluorescence above about 47
# GSH bead fluor: GSH bead compound fluorescence profile | GSH beads flow cytometry, compound fluorescence 488/530 nm; stronger effect = higher value | fluorescence (KMESF) at 10 µM | 190,000 compounds, 0.25% hits | AID 1776; in the data active means fluorescence above about 89;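 further: glutathione beads carrying GST-tagged Bcl family fusion proteins plus one bare bead set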
# RGS8-Gao: human RGS8-Galphao interaction regulation; multiplexed bead flow cytometry, RGS8-Galphao binding; actives lie on both sides; response (percent of control binding), % at 10 µM; 220,000 compounds, 0.34% hits; in the data active means response below about 60% or above about 140%; inactive means in between;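 further: Galphao activated as the GDP aluminium fluoride complex binding bead-coupled RGS8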
# RGS7-Gao: regulators of human RGS7-Galphao interaction; binding response (% of control), % at 10 µM; 220,000 compounds, 0.35% hits; Multiplexed bead flow cytometry, RGS7-Galphao binding; actives lie on both sides; AID 1439; in the data active means binding response below about 49% or above about 150%; inconclusive means no clear call, values can overlap the other calls; inactive means in between;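 further: fluorescent Galphao held in activated GDP-AlF4 state binding bead-coupled RGS7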
# A number is an active result; - = inactive; ? = inconclusive; . = no result shown; ! = not active in a repeat; [ ] = another dose, or the depositor's remark.
SMILES,RGS16-Gao HTS,RGS4-Gao reg,Avidin bead fluor,GSH bead fluor,RGS8-Gao,RGS7-Gao
CC1(C)C/C(=N\NC(=S)Nc2ccccc2F)c2cc(O)ccc2O1,-,-,-,-,-,?
COc1ccccc1NC(=O)Nc1cc(F)ccc1F,-,-,-,-,-,?
CN(C)C(=O)c1nc(C#N)c(N(C)C)o1,-,-,-,257,-,-
O=C(CSc1nc(-c2ccco2)cc(C(F)(F)F)n1)Nc1cccnc1,-,-,59,-,-,-
Cc1nc(SCC(=O)O)c2oc3ccccc3c2n1,-,-,-,-,-,-
Cc1ccc(-c2nn(CC(=O)NN3CCOCC3)c(=O)c3ccccc23)cc1,-,-,-,.,-,?
O=C(CSc1nnc(-c2ccncc2)o1)N1CCc2ccccc2C1,-,-,47,-,-,-
CCC1(C(=O)OC)NC(c2cccc(F)c2)C2C(=O)N(C)C(=O)C21 (stereo unspecified),-,-,-,-,-,-
CCCCOc1ccc(C(C)NC(=O)C2CCCN(S(=O)(=O)CCC)C2)cc1 (stereo unspecified),-,-,-,-,-,-
CC(=O)Nc1ccc(NC(=O)CSc2nnc(-c3ccco3)o2)cc1,-,-,-,-,-,-
C/C(=N\NC(=O)c1ccc(CN2CCOCC2)cc1)c1ccc(NC(=O)c2ccccc2)cc1,-,-,-,-,-,-
Cc1nc2ccccc2nc1OCC(=O)Nc1cc(C(F)(F)F)ccc1N1CCOCC1,-,-,-,-,-,-
CC(=O)c1c(C)oc2ccc(NS(=O)(=O)c3cccs3)cc12,-,-,122,-,-,-
C=CCn1c(SCC(=O)Nc2cccc3ccccc23)nnc1-c1cnccn1,-,-,51,-,-,-
C=CCNC(=S)Nc1ccc2cn[nH]c2c1,-,-,-,.,-,?
Cc1cccc(C(=O)Nc2nnc(SCC(=O)Nc3ccc4c(c3)oc3ccccc34)s2)c1,-,-,-,-,-,-
Cc1c(C(=O)OCC(=O)N2c3ccccc3CC2C)oc2ccccc12 (stereo unspecified),-,-,95,-,-,-
N#CCCN(C(=O)COc1ccc(C#N)cc1)c1ccc(F)cc1,-,-,-,-,-,?
CCCCn1c(SCC(=O)N2CC(C)CC(C)C2)nc2cc(S(N)(=O)=O)ccc21 (stereo unspecified),-,-,-,262,-,-
O=C1Nc2ccccc2N(O)N1c1ccc(S(=O)(=O)Nc2ccccn2)cc1,-,-,64,-,-,-
O=C(CSCc1ccccc1)Nc1cccc(C(=O)Nc2ccc(C(=O)O)cc2)c1,-,-,53,-,-,-
CC1=C(C(=O)OCC2CCCO2)C(c2ccccc2)C2=C(CC(C)(C)CC2=O)N1 (stereo unspecified),-,-,-,-,-,-
Cc1ccnc2nc(C(=O)N3CCN(c4ccc(F)cc4)CC3)nn12,-,-,-,249,-,-
Cc1sc2ncn(CC(=O)NCCCC(=O)N3CCN(c4ncccn4)CC3)c(=O)c2c1C,-,-,52,-,-,-
CC1(C(=O)NC2CCCCCCC2)CC1(Cl)Cl (stereo unspecified),-,-,-,-,-,-
SMILES,RGS16-Gao HTS,RGS4-Gao reg,Avidin bead fluor,GSH bead fluor,RGS8-Gao,RGS7-Gao
O=C(COC(=O)/C=C/c1cccs1)Nc1ccc2ccccc2c1,-,-,68,-,-,-
COCCN1C(=O)c2ccccc2C(C(=O)NCc2ccco2)C1c1c[nH]c2ccccc12 (stereo unspecified),-,-,47,-,-,-
CCCN1C(=O)c2cc(C(=O)Nc3ccc(OC)cc3OC)ccc2C1Nc1ccc(OC)cc1OC (stereo unspecified),-,-,-,-,-,-
Cc1ccc[n+](-c2nc3ccccc3nc2C(=C=[N-])C#N)c1,-,-,61!,-,-,?
CCCCN1C(=O)NC(NC(C)=O)(C(F)(F)F)C1=O (stereo unspecified),-,-,-,-,-,-
CCOC(=O)NC(=O)CSc1nnnn1-c1ccccc1,-,-,109,-,-,-
CCOC(=O)c1cc(-c2ccc(C)cc2)n(CCC(=O)NC(C)CC)c1C (stereo unspecified),-,-,64,-,-,-
CCCCOc1ccc(C2CC(=O)NC2=O)cc1 (stereo unspecified),-,-,79,-,-,-
CSc1nnnn1-c1c(C)cccc1C,-,-,-,.,-,?
O=C(CSc1nc2ccccc2s1)Nc1cc(S(=O)(=O)N2CCOCC2)ccc1O,-,-,-,-,-,-
COc1ccc(CN2CCN(c3ccc(F)cc3)CC2)c(OC)c1OC,-,-,67,-,-,-
O=C1CC(=O)CC(c2ccccc2)C1,-,-,-,-,-,-
O=C1c2cccc3c([N+](=O)[O-])ccc(c23)C(=O)N1CCc1ccccn1,-,-,-,.,-,?
COc1cc(NS(=O)(=O)c2ccc3[nH]c(=O)oc3c2)cc(OC)c1,-,-,-,-,-,-
Cc1ccc(C#CC[N+]2(C)CCCCC2)cc1,-,-,-,.,-,?
O=C(CN(Cc1ccccc1)S(=O)(=O)c1ccccc1)N1CCOCC1,-,-,-,-,-,-
Cc1cc(NC(=O)c2ccc(S(=O)(=O)N(C)C)cc2)n(-c2ccccn2)n1,-,-,88,-,-,-
Cc1cc(C)cc(OCC(=O)Nc2ccccc2N2CCCCC2)c1,-,-,69,-,-,-
Cc1c(NC(=O)c2ncn[nH]2)cccc1-c1nc2ccccc2s1,-,-,-,-,-,-
Cc1ccc(SCC(=O)Nc2ccc(S(N)(=O)=O)cc2)cc1,-,-,-,-,-,-
COc1ccccc1-c1cc(C(=O)NCc2ccccc2)no1,-,-,48,-,-,-
CN(C)CC(C)(C)CN=Cc1c(O)[nH]c2ccccc12,-,-,-,.,-,?
COc1ccc(CNC(=O)CN(C2CCCCC2)S(C)(=O)=O)cc1,-,-,-,-,-,-
CCC1(CC)Cc2ccccc2C(N)=C1C#N,-,-,63,-,-,-
CC1(C)Cc2c(C#N)c(SCC(=O)c3ccccc3)nc(N3CCOCC3)c2CS1,-,-,49,-,-,-
CC(Oc1ccc(Br)cc1)C(=O)NCc1ccccn1 (stereo unspecified),-,-,-,-,-,-
CC(C)CNc1cc(Cl)c(S(=O)(=O)NCC(C)C)cc1C(=O)O,-,-,85,-,-,-
O=C(CSc1nnc(CNC(=O)c2ccco2)o1)Nc1ccccc1,-,-,59,-,-,-
COc1ccccc1NS(=O)(=O)c1ccc(OC)c(OC)c1,-,-,113,-,-,-
CC(=O)NC(CC(=O)NCCN1C(=O)S/C(=C\c2ccccc2)C1=O)c1ccccc1 (stereo unspecified),-,-,-,.,-,?
